Data: PubChem BioAssay
Calls of active or inactive are those of the source. Unless noted, the rule behind the calls is not given here.

Tests used:
[1] = compound effects on lung adenocarcinoma cell viability – A549, calcein-AM fluorescence, 48 h, basal, profiling panel (AID 1162); settings: higher = more signal; note: test concentration not given here
[2] = compound effects on differentiated 3T3-L1 adipocyte viability – cell-based, 3T3-L1 adipocytes, calcein-AM fluorescence, 48 h, basal, profiling panel (AID 1163); settings: 3T3-L1 adipocytes viability, higher = more signal; note: test concentration not given here
[3] = compound effects on hepatocellular carcinoma cell viability – HepG2, calcein-AM fluorescence, 48 h, basal, profiling panel (AID 1164); settings: higher = more signal; note: test concentration not given here
[4] = compound effects on multiple myeloma cell viability – MM1S, calcein-AM fluorescence, 48 h, basal, profiling panel (AID 1165); settings: higher = more signal;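 note: viability of MM1S multiple myeloma cells under basal unstimulated conditions; test concentration not given here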
[5] = calcein-AM signal in unstimulated myeloma cells – cell-based, calcein-AM fluorescence, 48 h, PK04 Diversity Set, profiling panel (AID 1166); settings: RPMI8226 myeloma viability, higher = more signal;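 note: cells grown under basal conditions without added stimulus; test concentration not given here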
[6] = JC-1 mitochondrial signal, unstimulated HepG2 cells – cell-based, JC-1 fluorescence, 24 h, 100 nL compound, profiling panel (AID 1167); settings: HepG2 mitochondrial potential, higher = more signal; note: test concentration not given here
[7] = JC-1 mitochondrial signal, unstimulated adipocytes – cell-based, JC-1 fluorescence, 3T3-L1 adipocytes, 24 h, 100 nL compound, profiling panel (AID 1168); settings: JC-1 mitochondrial fluorescence, higher = more signal, called active from +8 up or from −8 down; note: test concentration not given here
[8] = JC-1 mitochondrial signal, unstimulated myeloma cells – cell-based, JC-1 fluorescence, RPMI8226, 24 h, 100 nL compound, profiling panel (AID 1169); settings: JC-1 mitochondrial potential fluorescence, higher = more signal; note: test concentration not given here
[9] = JC-1 mitochondrial signal, unstimulated MM1S myeloma – cell-based, JC-1 fluorescence, 24 h, 100 nL compound, profiling panel (AID 1170); settings: MM1S mitochondrial potential, higher = more signal; note: test concentration not given here
[10] = resazurin metabolic signal in A549 cells – cell-based, resazurin fluorescence, 24 h, PK04 Diversity Set, profiling panel (AID 1171); settings: A549 viability, higher = more signal, called active from +8 up or from −8 down; note: test concentration not given here
[11] = resazurin metabolic signal in HepG2 cells – cell-based, resazurin fluorescence, 24 h, PK04 Diversity Set, profiling panel (AID 1172); settings: HepG2 viability, higher = more signal; note: test concentration not given here
[12] = budding yeast growth changes without added modifier – OD600, strain BY4716, 24 h, basal condition, primary screen (AID 1173); settings: S. cerevisiae BY4716 growth, OD600, 24 h; higher = more signal, called active from +8 up or from −8 down
[13] = viability profiling in MM1S myeloma cells – cell-based, resazurin fluorescence, basal, 24 h, PK04 Diversity Set, profiling panel (AID 1174); settings: higher = more signal, called active from +8 up or from −8 down; note: test concentration not given here
[14] = molecular target: Dihydroorotate dehydrogenase (quinone), mitochondrial (Plasmodium falciparum (isolate 3D7)) (UniProt Q08210); experiment: inhibition of P. falciparum DHODH – biochemical, C-terminal His tag, absorbance 600 nm, primary screen (AID 1175); settings: PfDHODH enzyme, DCIP absorbance 600 nm; higher = more signal, called active from +8 up or from −8 down;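 note: recombinant parasite enzyme with a five histidine tag at its C terminus; test concentration not given here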
Chain of Dihydroorotate dehydrogenase (quinone), mitochondrial (Plasmodium falciparum (isolate 3D7)) (Q08210 whole entry, looked up): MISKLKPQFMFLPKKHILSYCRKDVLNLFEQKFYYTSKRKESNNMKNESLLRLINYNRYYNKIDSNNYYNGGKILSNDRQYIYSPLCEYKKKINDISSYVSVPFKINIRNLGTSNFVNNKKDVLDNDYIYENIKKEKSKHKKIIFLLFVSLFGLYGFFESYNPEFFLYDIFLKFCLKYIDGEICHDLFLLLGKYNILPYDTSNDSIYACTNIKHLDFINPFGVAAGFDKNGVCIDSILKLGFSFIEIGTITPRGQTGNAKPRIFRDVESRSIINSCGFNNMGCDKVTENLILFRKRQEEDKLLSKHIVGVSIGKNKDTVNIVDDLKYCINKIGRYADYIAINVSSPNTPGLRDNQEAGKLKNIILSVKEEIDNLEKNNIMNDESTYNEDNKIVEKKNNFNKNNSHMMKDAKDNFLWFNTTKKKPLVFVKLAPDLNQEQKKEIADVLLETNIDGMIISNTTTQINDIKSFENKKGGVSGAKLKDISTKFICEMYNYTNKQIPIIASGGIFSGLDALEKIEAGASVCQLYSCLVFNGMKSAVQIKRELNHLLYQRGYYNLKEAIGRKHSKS

[15] = inhibition of PAO1 biofilm formation – strain PAO1, LB-PBS medium, absorbance 600 nm, primary screen (AID 1176); note: test concentration not given here; settings: P. aeruginosa PAO1 growth/biofilm, A600, 12 h; higher = more signal
[16] = growth modulation of vineyard yeast isolate – strain RM11-1a, OD600, basal, 24 h, primary screen (AID 1177);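 note: cultures grown under basal conditions with no added stressor; test concentration not given here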; settings: S. cerevisiae RM11-1a growth, OD600, 24 h; higher = more signal, called active from +8 up or from −8 down
[17] = growth of efflux-deficient E. coli DRC39 – strain DRC39, OD650, 24 h, E. coli filamentation inducers, primary screen (AID 1178);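 note: growth measured as culture turbidity by optical density at 650 nm; test concentration not given here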; settings: E. coli DRC39 acrAB, higher = more signal, called active from +8 up or from −8 down
[18] = growth of efflux-deficient E. coli DRC39 – strain DRC39, OD650, 48 h, E. coli filamentation inducers, primary screen (AID 1179);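 note: screen aims at cell division blockers that make cells filament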; settings: E. coli DRC39 delta-acrAB growth, higher = more signal, called active from +8 up or from −8 down
[19] = viability profiling in RPMI8226 myeloma cells – cell-based, resazurin fluorescence, basal, 24 h, PK04 Diversity Set, profiling panel (AID 1180); settings: higher = more signal;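 note: RPMI8826 multiple myeloma cell line at 5000 cells per well; test concentration not given here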
[20] = molecular target: E3 ubiquitin-protein ligase XIAP (Homo sapiens) (UniProt P98170); experiment: small molecules binding XIAP protein – biophysical, small-molecule microarray, fluorescence 635 nm, primary screen (AID 1181); settings: higher = more signal;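 note: score merges 667 nm emission and signal to noise over triplicate slides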
Chain of E3 ubiquitin-protein ligase XIAP (Homo sapiens) (P98170 whole entry, looked up): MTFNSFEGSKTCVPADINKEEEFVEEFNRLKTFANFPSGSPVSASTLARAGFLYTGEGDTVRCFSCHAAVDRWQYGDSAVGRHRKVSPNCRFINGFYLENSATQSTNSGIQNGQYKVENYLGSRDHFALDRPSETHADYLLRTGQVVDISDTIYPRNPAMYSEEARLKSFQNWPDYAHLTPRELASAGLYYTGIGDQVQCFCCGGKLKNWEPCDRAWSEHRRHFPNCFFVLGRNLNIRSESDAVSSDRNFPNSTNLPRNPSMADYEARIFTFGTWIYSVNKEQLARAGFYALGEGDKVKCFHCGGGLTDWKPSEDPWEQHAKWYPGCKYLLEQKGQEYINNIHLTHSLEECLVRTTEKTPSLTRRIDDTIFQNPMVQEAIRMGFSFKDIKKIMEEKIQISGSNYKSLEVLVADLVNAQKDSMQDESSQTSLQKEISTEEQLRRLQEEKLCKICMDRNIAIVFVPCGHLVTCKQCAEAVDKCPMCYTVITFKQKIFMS

Compound	z-score [1]	z-score [2]	z-score [3]	z-score [4]	z-score [5]	z-score [6]	z-score [7]	z-score [8]	z-score [9]	z-score [10]	z-score [11]	z-score [12]	z-score [13]	composite z-score [14]	z-score [15]	z-score [16]	z-score [17]	z-score [18]	z-score [19]	composite z-score [20]
C=CC[C@@]1(C(=O)NCc2ccccc2)N=C(c2ccc(OCCCO)cc2)O[C@@H]1c1ccccc1CN=[N+]=[N-]	-0.651	0.115	-1.09	-1.84	-3	-0.675	-1.85 (inactive)	-0.979	-0.975	-1.23 (inactive)	-0.46	1.36 (inactive)	-1.89 (inactive)	1.63 (inactive)	1.1 (inactive)	2.33 (inactive)	0.537 (inactive)	-0.793 (inactive)	-1.45	0.404
O=C1C[C@@](C(=O)O)(c2ccc([N+](=O)[O-])cc2)[C@@H](c2ccc(CO)cc2I)N1C1CCCCC1	1.05	1.32	0.279	-3.6	-3.61	0.053	-0.962 (inactive)	-0.826	-1.86	0.597 (inactive)	0.0536	-5.06 (inactive)	-1.62 (inactive)	-1.68 (inactive)	1.16 (inactive)	-1.01 (inactive)	1.39 (inactive)	0.466 (inactive)	-1.57	-0.289
COCCOC(=O)N1C(=O)[C@@]2(c3cc(C#CC4=CCCCC4)ccc31)[C@H](c1ccc(OCCO)cc1)N1[C@H](c3ccccc3)[C@H](c3ccccc3)OC(=O)[C@H]1[C@@H]2C(=O)Nc1nc2ccccc2s1	0.642	0.0841	-0.153	-0.381	-0.259	-2.79	-0.216 (inactive)	-0.932	-1.63	-0.057 (inactive)	1.16	1.65 (inactive)	-0.396 (inactive)	0.123 (inactive)	3.34 (inactive)	2.68 (inactive)	-0.169 (inactive)	0.422 (inactive)	0.584	0.061
COc1cc(CO)cc(I)c1O[C@H]1C=C(C(=O)NCCO)C[C@@H](N(CCc2cccc(F)c2)C(=O)CCC2CCCC2)[C@@H]1O	-1.5	2.06	-2.23	-3.19	-4.28	-1.09	0.525 (inactive)	-1.2	-1.96	-2.26 (inactive)	-1.69	-9.37 (active)	-3.26 (inactive)	-0.459 (inactive)	1.99 (inactive)	1.99 (inactive)	-0.0338 (inactive)	-0.177 (inactive)	-4.07	0.29
CCOC(=O)C[C@H]1[C@H](OC(=O)c2ccc(C(=O)c3ccccc3)cc2)[C@@H](NC(=O)c2ccc3ccccc3n2)c2cc(OCCCO)ccc2N1C(=O)c1ccc2ccccc2n1	0.602	-0.402	0.674	-0.367	-0.0521	1.24	1.63 (inactive)	-0.0794	0.215	1.04 (inactive)	0.44	-0.0495 (inactive)	0.433 (inactive)	0.681 (inactive)	0.808 (inactive)	0.081 (inactive)	0.322 (inactive)	0.388 (inactive)	0.416	-0.0525
COC(=O)c1nc2oc1CC[C@@H](CO)NC(=O)N(C)Cc1cn(nn1)C[C@H](Cc1ccccc1)NC2=O	-0.0651	-0.734	0.786	0.648	0.854	0.136	0.694 (inactive)	0.263	-1.48	-0.0624 (inactive)	0.395	-7.59 (inactive)	0.456 (inactive)	-0.773 (inactive)	0.113 (inactive)	0.219 (inactive)	0.0613 (inactive)	0.72 (inactive)	0.407	-0.117
C=CCN1Cc2ccccc2C[C@@]2(COC(c3ccc(OCCCO)cc3)=N2)C1=O	0.386	0.72	0.741	-3.59	-2.52	1.32	0.94 (inactive)	-0.988	-2.19	-1.56 (inactive)	0.344	-2.27 (inactive)	-8.12 (active)	-0.993 (inactive)	-0.127 (inactive)	1.04 (inactive)	1.32 (inactive)	1.14 (inactive)	-4.61	0.236
CC(C)OC(=O)C1=CCC(c2cccc(Cl)c2)O1 (stereo not given)	-1.14	0.102	-0.582	-1.57	-1.58	-0.231	-0.076 (inactive)	0.923	-1.99	1.09 (inactive)	0.195	-5.96 (inactive)	0.242 (inactive)	-0.582 (inactive)	0.905 (inactive)	-2.25 (inactive)	-0.138 (inactive)	0.143 (inactive)	-0.501	-0.197
CCCC[C@@H]1C[C@H]1[C@@H](NC(=O)c1ccco1)c1ccccc1	-2.22	-0.252	-2.22	-3.27	-4.74	-3.6	-1.27 (inactive)	-0.759	-2.24	2.55 (inactive)	1.39	-3.05 (inactive)	0.757 (inactive)	-1.19 (inactive)	-0.195 (inactive)	0.586 (inactive)	-0.9 (inactive)	-0.569 (inactive)	0.0092	0.171
